Measured values as given in PubChem BioAssay (NCATS).
Records with an inconclusive call do not appear. A call without a number means that no potency is given here. Unmarked numbers belong to inactive results. Active and inactive are the calls of the source. The call rests on the fitted dose curve; in most records, active means well fitted curve in the direction sought with a large enough effect; inconclusive means small, poorly fitted or top-dose-only effect, or another doubt; inactive means no such curve, though single readings can be large; an effect the other way counts as inactive or inconclusive.

Legend:
[1] = target: Cellular tumor antigen p53 (Homo sapiens) (UniProt P04637); test: Primary qHTS for small molecule compounds that upregulate eGFP-tagged delta133p53alpha (in N-terminal) cells. (AID 2060322); details: NCI-H358 eGFP-delta133p53alpha fluorescence, 24 h; activation: active compounds read high; further: nearly all actives have a fitted effect of over 75% in size; further: potency means the concentration at half of the fitted maximal effect;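 on activation: cells pre-induced with doxycycline then dosed without doxycycline; series mostly up to about 56 µM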
Procedure, shortened: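 NCI-H358 cells pre-induced 24 h with 10 ng/ml doxycycline for eGFP-delta133p53alpha, plated dox-free and exposed 24 h at 37C to titrated compounds. Fixed, Hoechst-stained; gated GFP peak intensity by laser scanning cytometry, normalized to DMSO (0%) and 57.5 uM 5-azacytidine (100%).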

[2] = target: Aldehyde dehydrogenase, mitochondrial (Homo sapiens) (UniProt P05091); test: qHTS for Inhibitors of the Aldehyde Dehydrogenase Family (ALDH2) Primary screen (AID 2061308); further: nearly all actives have a fitted effect of over 55% in size

Chain of Cellular tumor antigen p53 (Homo sapiens) (P04637 whole entry, looked up): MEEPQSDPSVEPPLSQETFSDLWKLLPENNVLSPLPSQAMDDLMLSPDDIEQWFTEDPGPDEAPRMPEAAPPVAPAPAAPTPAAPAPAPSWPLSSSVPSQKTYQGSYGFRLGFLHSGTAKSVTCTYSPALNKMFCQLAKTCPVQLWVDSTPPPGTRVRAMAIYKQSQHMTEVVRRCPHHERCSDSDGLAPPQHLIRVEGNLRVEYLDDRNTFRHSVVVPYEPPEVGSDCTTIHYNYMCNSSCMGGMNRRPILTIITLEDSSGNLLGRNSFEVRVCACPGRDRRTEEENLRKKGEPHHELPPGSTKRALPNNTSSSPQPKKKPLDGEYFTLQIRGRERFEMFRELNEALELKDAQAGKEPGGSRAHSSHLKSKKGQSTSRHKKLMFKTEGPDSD

C=C1CC[C@@H]2[C@](C)(CO)[C@H](O)CC[C@@]2(C)[C@@H]1/C=C/C1=CCOC1=O
activation [1]: -12.2%
Potency [2]: inactive

C[C@H](NCc1ccc(OCc2ccccc2F)cc1)C(N)=O
activation [1]: 11.5%
Potency [2]: inactive

C=C1CC2OC(=O)C(=C)C2C(O)/C=C(\C)CCC1O (stereo unspecified)
Potency [1]: 26.9 µM (active)
Potency [2]: inactive

COc1cc(/C=C/C(=O)OC[C@H]2O[C@@H](OC3CC(C)=C(C(=O)O)C(C)(C)C3)[C@H](O)[C@@H](O)[C@@H]2O)cc(OC)c1O (stereo partly specified)
activation [1]: -16.8%
Potency [2]: inactive

C#CCCCn1cc(-c2cccc3c2N[C@@H](C)CC(=O)N3)cn1
activation [1]: -18.8%
Potency [2]: inactive

O=C(/C=C/N1C[C@@H]2C[C@@H]1CN2c1ccccn1)c1ccccc1O
activation [1]: -4.33%
Potency [2]: inactive

COc1cc(/C=C/C(=O)O[C@H]2[C@@H]3C=CO[C@@H](O[C@@H]4O[C@H](CO)[C@@H](O)[C@H](O)[C@H]4O)[C@@H]3[C@@]3(CO)O[C@@H]23)ccc1O
activation [1]: -2.29%
Potency [2]: inactive

O=C(OC[C@H]1O[C@@H](Oc2ccccc2CO)[C@H](O)[C@@H](O)[C@@H]1O)c1ccccc1
activation [1]: 7.63%
Potency [2]: inactive

O=C(OC[C@H]1O[C@@H](Oc2ccccc2COC(=O)C2(O)C=CCCC2O)[C@H](O)[C@@H](O)[C@@H]1O)c1ccccc1 (stereo partly specified)
activation [1]: -15.3%
Potency [2]: inactive

COc1cc(C2c3cc4c(c(O)c3CC(CO)C2C(=O)O)OCO4)cc(OC)c1O (stereo unspecified)
activation [1]: 9.82%
Potency [2]: inactive

COc1cc(C2Oc3c(OC)cc(CCCO)cc3C2CO)ccc1O (stereo unspecified)
activation [1]: -18.8%
Potency [2]: inactive

O=C(O)/C=C/c1cc2c(cc1O[C@@H]1O[C@H](CO)[C@@H](O)[C@H](O)[C@H]1O)OCO2
activation [1]: 9.92%
Potency [2]: inactive

COc1cc(CC(COC2OC(CO)C(O)C(O)C2O)c2cc(/C=C/CO)cc(OC)c2O)ccc1O (stereo unspecified)
activation [1]: -6.25%
Potency [2]: inactive

COc1cc([C@H]2OC[C@]3(OC(C)=O)[C@@H](c4ccc(O[C@@H]5O[C@H](CO)[C@@H](O)[C@H](O)[C@H]5O)c(OC)c4)OC[C@H]23)ccc1O
activation [1]: -3.82%
Potency [2]: inactive

C=CC1C(OC2OC(CO)C(O)C(O)C2O)OC=C(C(=O)OC)C1CC1CC(=O)CC(CCc2ccc(O)cc2)O1 (stereo unspecified)
activation [1]: 19.6%
Potency [2]: inactive

O=C(O)c1ccnc2cc(-c3nc4ccccc4n3CCN3CCCCC3)sc12
activation [1]: -1.79%
Potency [2]: inactive

C[C@@H]1C[C@H]2OC(=O)[C@@]3(C)CCC[C@](C)(C23)[C@@]1(O)CCC1=CC(=O)OC1O (stereo partly specified)
activation [1]: 9.16%
Potency [2]: inactive

CC(CO[C@@H]1O[C@H](COC(=O)/C=C/c2ccc(O)c(O)c2)[C@@H](O)[C@H](O)[C@H]1O)C1(O)COC(=O)C1 (stereo partly specified)
activation [1]: 6.87%
Potency [2]: inactive

CC(=O)OC/C(=C/C(=O)O)CC[C@@H]1C(CO)=CC[C@@H]2C(C)(C)CCC[C@@]12C
activation [1]: 2.29%
Potency [2]: inactive

CC(C)CC1NC(=O)C2CC3(O)c4ccccc4NC3N2C1=O (stereo unspecified)
activation [1]: -9.92%
Potency [2]: inactive

C=C1C(=O)OC[C@@H]1C/C=C(\C)CC1CC(C)C(=O)O1 (stereo partly specified)
Potency [1]: 23.9 µM (active)
Potency [2]: inactive

COc1cc(C2Oc3c(OC)cc(/C=C/C(=O)OC[C@H]4O[C@@H](OC(C)(C)C(=O)O)[C@H](O)[C@@H](O)[C@@H]4O)cc3C2CO)ccc1O (stereo partly specified)
activation [1]: -9.16%
Potency [2]: inactive

CC1(C)CC2C=C(C(=O)O)C3COC(=O)C(O)(CO)C23C1 (stereo unspecified)
activation [1]: -13%
Potency [2]: inactive

COc1cc(O)cc(O[C@@H]2O[C@H](CO)[C@@H](O[C@@H]3OC[C@](O)(CO)[C@H]3O)[C@H](O)[C@H]2O)c1OC
activation [1]: -14.5%
Potency [2]: inactive

COc1ccc(/C=C/C(=O)N2CCCC2)cc1
activation [1]: 2.68%
Potency [2]: inactive

CC1(C)C=Cc2c(ccc3c2[N+]([O-])=C2C3(O)CC34NC(=O)C5(CCCN5C3=O)CC4C2(C)C)O1 (stereo unspecified)
activation [1]: 6.25%
Potency [2]: inactive

C/C=C1\[C@H](OC2OC(COC3OC(CO)C(O)C(O)C3O)C(O)C(O)C2O)OC=C(C(=O)OC)[C@H]1CC(=O)OCCc1ccc(O)cc1 (stereo partly specified)
activation [1]: -13%
Potency [2]: inactive

COC(=O)C1=COC(O[C@@H]2O[C@H](CO[C@@H]3O[C@H](COC(=O)/C=C\c4ccc(O)cc4)[C@@H](O)[C@H](O)[C@H]3O)[C@@H](O)[C@H](O)[C@H]2O)C2C(CO)=CCC12 (stereo partly specified)
activation [1]: 33%
Potency [2]: inactive
